Experimental data taken from PubChem BioAssay (Tox21).
Records with an inconclusive call do not appear. A call without a number means that no potency is given here. Active and inactive are the calls of the source. Calls follow the shape of the dose curve; as a rule, active = well fitted cell-killing curve with a large enough effect in the repeat runs (not every such curve was filed as active); inconclusive = weak or mixed curves, or effect the other way; inactive = no such curve, though single readings can be large or run the other way.

experiment: qHTS assay to identify small molecule antagonists of the estrogen related receptor signaling pathway with the pleiotropic PPARgamma coactivator (PGC) from Tox21 10K library - cell viability counter screen (AID 1224840); conditions: PGC/ERR reporter cells viability, CellTiter-Fluor, 17.5 h; series mostly up to 92.4 µM; also: nearly all actives have a fitted effect of over 40% in size
Excerpt: National Center for Advancing Translational Sciences [NCATS]
NIH Chemical Genomics Center [NCGC]
U.S. Environmental Protection Agency [EPA]
National Institutes of Environmental Health Sciences [NIEHS]
National Toxicology Program [NTP]
U.S. Food and Drug Administration [FDA]
Estrogen related receptors (ERRs), the first orphan nuclear receptors discovered, play an important role in the control of cellular energy metabolism. ERRs are required for high-energy production in response to the environmental challenges. The pleiotropic PPARgamma coactivator (PGC) is a major partner of ERR and a key regulator in energy homeostasis. Together they have been implicated in the etiology of metabolic disorders such as Type 2 diabetes and metabolic syndrome. ERR-alpha was also identified as an adverse marker for breast cancer progression; ERR-alpha-positive tumors have a poor prognosis. To screen and to identify environmental compounds that perturb the ERR and PGC/ERR signaling pathways could provide valuable information for potential therapeutic or preventive measures in the treatment of metabolic disease. To differentiate true PGC/ERR antagonists or agonist from cytotoxic substances, the assay is multiplexed with cell viability assay.
Tox21 Assay Protocol Summary:
The PGC/ERR cells were dispensed at 2,000 cells/5 ul/well in 1536-well white plates using a Multidrop dispenser. After the assay plates were incubated at a 37 C/5% CO2 incubator for 6 hours, 23 nL of compounds dissolved in DMSO, positive and negative controls or DMSO only was transferred to the assay plate by a pin tool. The plates were incubated at 37 C for 17.5 hours. 1 ul/well of CellTiter-Fluor reagent was added into the assay plates using a Flying Reagent Dispenser. After 30-minute incubation at 37 C/5% CO2, the fluorescence intensity in the plates was measured using a ViewLux plate reader.
Potency is read from the fitted curve at half-maximal effect.

Q: For `CCOC(=O)C(C)Oc1ccc(Oc2nc3ccc(Cl)cc3o2)cc1` (stereo not given), which Potency is on record?
A: Its Potency is “inactive”.

Q: For `CC(C)=CC=O`, which Potency is on record?
A: The Potency was “inactive”.

Q: Which Potency does the source give for `CCc1c2c(nc3ccc(OC(=O)N4CCC(N5CCCCC5)CC4)cc13)-c1cc3c(c(=O)n1C2)COC(=O)[C@]3(O)CC` here?
A: Its Potency is “inactive”.

Q: For `O=C(O)c1ccccc1NCCc1ccccc1`, which Potency is on record?
A: The Potency was “inactive”.

Q: For `[O]=[Bi]`, which viability change, negative = cytotoxic is on record?
A: Its viability change, negative = cytotoxic is -7.88% [at 8.39 µM] (inactive).

Q: With `CCn1cc(C(=O)O)c(=O)c2cc(F)c(N3CCNCC3)nc21` as the molecule, how does the Potency read?
A: The Potency was “inactive”.

Q: For `C/C=C(\C)C(=O)OCCC(C)CCC=C(C)C` (stereo not given), which Potency is on record?
A: Its Potency is “inactive”.

Q: With `O=C1OCCN1/N=C/c1ccc([N+](=O)[O-])o1` as the molecule, how does the Potency read?
A: The Potency was “inactive”.

Q: With `CCC(C(=O)OCCN(CC)CC)c1ccccc1` (stereo not given) as the molecule, how does the Potency read?
A: Its Potency is “inactive”.

Q: Which Potency does the source give for `CCCCCCCC/C=C\CCCCCCCC(=O)OC` here?
A: The Potency was “inactive”.

Q: With `CO[C@H]1C=CO[C@@]2(C)Oc3c(C)c(O)c4c(O)c(c5c(c4c3C2=O)=NC2(CCN(CC(C)C)CC2)N=5)NC(=O)/C(C)=C\C=C/[C@H](C)[C@H](O)[C@@H](C)[C@@H](O)[C@@H](C)[C@H](OC(C)=O)[C@@H]1C` as the molecule, how does the Potency read?
A: Its Potency is 53.3 µM (active).

Q: With `CCC(C)(O)CCC=C(C)C` (stereo not given) as the molecule, how does the Potency read?
A: The Potency was “inactive”.

Q: For `CCCCN(CCCC)CCCOC(=O)c1ccc(N)cc1`, which Potency is on record?
A: Its Potency is “inactive”.

Q: With `CO[C@H]1O[C@H](CO)[C@@H](O)[C@H](O)[C@H]1O` as the molecule, how does the Potency read?
A: Its Potency is “inactive”.

Q: With `CC(Cl)C(Cl)Cl` (stereo not given) as the molecule, how does the Potency read?
A: The Potency was “inactive”.

Q: For `COCC(O)CO` (stereo not given), which Potency is on record?
A: The Potency was “inactive”.

Q: Which Potency does the source give for `CC(=O)Oc1ccc2c(c1)CC[C@@H]1[C@@H]2CC[C@]2(C)[C@@H](O)CC[C@@H]12` here?
A: Its Potency is “inactive”.

Q: Which Potency does the source give for `CC1=CC(O)CC(C)(C)C1` (stereo not given) here?
A: The Potency was “inactive”.

Q: Which Potency does the source give for `Cn1c(=O)c2c(ncn2CC(=O)O)n(C)c1=O` here?
A: The Potency was “inactive”.

Q: For `CCCCCCCCCOC(C)=O`, which Potency is on record?
A: The Potency was “inactive”.

Q: With `CC(=O)[C@H]1CC[C@H]2[C@@H]3C[C@H](C)C4=CC(=O)CC[C@]4(C)[C@H]3[C@@H](O)C[C@]12C` as the molecule, how does the Potency read?
A: Its Potency is “inactive”.

Q: Which Potency does the source give for `O=Cc1c(Cl)cccc1Cl` here?
A: The Potency was “inactive”.

Q: For `CCOC(=O)CC(=O)C(=O)OCC`, which Potency is on record?
A: Its Potency is “inactive”.

Q: With `CCCCOC(=O)CCS` as the molecule, how does the Potency read?
A: Its Potency is “inactive”.

Q: With `CN1CCN(c2c(F)cc3c(=O)c(C(=O)O)cn4c3c2OCN4C)CC1` as the molecule, how does the viability change, negative = cytotoxic read?
A: Its viability change, negative = cytotoxic is 9.28% [at 19 µM] (inactive).

Q: With `Cc1ccnc2ccccc12` as the molecule, how does the Potency read?
A: The Potency was “inactive”.

Q: For `CCCOC(=O)c1ccc(N)cc1`, which Potency is on record?
A: The Potency was “inactive”.

Q: For `CCOc1cc(N)c(Cl)cc1C(=O)NCC1CN(Cc2ccc(F)cc2)CCO1` (stereo not given), which Potency is on record?
A: The Potency was “inactive”.

Q: Which Potency does the source give for `CC(C)(O)c1ccccc1CC[C@@H](SCC1(CC(=O)O)CC1)c1cccc(/C=C/c2ccc3ccc(Cl)cc3n2)c1` here?
A: The Potency was “inactive”.

Q: Which Potency does the source give for `CC(=O)OCC(=O)[C@@]12OC(C)(C)O[C@@H]1C[C@H]1[C@@H]3C[C@H](F)C4=CC(=O)C=C[C@]4(C)[C@@]3(F)[C@@H](O)C[C@@]12C` here?
A: Its Potency is “inactive”.

Q: Which Potency does the source give for `CC(=N\O)/C(C)=N/O` here?
A: Its Potency is “inactive”.

Q: For `CCCCCCCC/C=C\CCCCCCCC(=O)OC(CO)CO`, which Potency is on record?
A: Its Potency is “inactive”.

Q: For `CCn1nc(C)c2c1C(=O)NCC(c1ccc(O)cc1)=N2`, which Potency is on record?
A: Its Potency is “inactive”.

Q: With `O=C(CCCCCCCCC#CI)Oc1ccccc1` as the molecule, how does the Potency read?
A: Its Potency is “inactive”.

Q: Which Potency does the source give for `Cc1oncc1C(=O)Nc1ccc(C(F)(F)F)cc1` here?
A: The Potency was “inactive”.

Q: Which Potency does the source give for `CC(C)(C)C(=O)O` here?
A: Its Potency is “inactive”.

Q: For `c1cnc2c(n1)CCCC2`, which Potency is on record?
A: The Potency was “inactive”.

Q: Which Potency does the source give for `COC(=O)Nc1nc2ccc(C(=O)c3cccs3)cc2[nH]1` here?
A: The Potency was “inactive”.

Q: Which Potency does the source give for `CC(=O)Nc1ccc(N)cc1` here?
A: The Potency was “inactive”.

Q: Which Potency does the source give for `Cc1ccc(S(=O)(=O)NC2CCCCC2)cc1` here?
A: Its Potency is “inactive”.
